Data reported in the supplement of paper PMC4237247.

test system: HeLa; experiment: percent cells in S phase; higher = more S arrest; conditions: 10 µM; 20 h; hit class: G1-phase inhibitor
Method: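 HTS of 79,827 drug-like compounds at 10 uM. HeLa cells in 384-well plates were treated for 20 h, fixed, stained with Vybrant DyeCycle Green and scanned on an Acumen eX3 cytometer to give per-well cell cycle profiles (% cells in each phase). The plate Z' was 0.51. Only hits are listed: G1 hits >4 SD and S hits >5 SD from the mean.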

Question: For CNc1ccc2oc(C[C@H]3O[C@@]4(CC[C@H]3C)O[C@H]([C@H](C)C(=O)c3ccc[nH]3)[C@H](C)C[C@H]4C)nc2c1C(=O)O, which “percent cells in S phase” value is on record?
Answer: 6.33%

Question: How did the “percent cells in S phase” value turn out when C[C@@]12C(=O)OC(=O)[C@]1(C)[C@H]1CC[C@@H]2O1 was run?
Answer: 8.95%

Question: For C/C=C(/C)C(=O)O[C@H]1C(C)=C2[C@H]([C@@H]1OC(=O)CCCCCCC)[C@@](C)(OC(C)=O)C[C@H](OC(=O)CCC)[C@@]1(O)[C@H]2OC(=O)[C@@]1(C)O, which “percent cells in S phase” value is on record?
Answer: 7.22%

Question: With CNC1CC2OC(C)(C1OC)n1c3ccccc3c3c4c(c5c6ccccc6n2c5c31)C(=O)NC4 (centres undefined) as the compound, how does the “percent cells in S phase” value read?
Answer: 5.4%

Question: How did the “percent cells in S phase” value turn out when C[C@@H]1C[C@@H]([C@H](O)CC2CC(=O)NC(=O)C2)C(=O)[C@@H](C)C1 [Cycloheximide] was run?
Answer: 6.83%

Question: For C/C(=C\c1ccc(Cl)cc1)[N+](=O)[O-], which “percent cells in S phase” value is on record?
Answer: 4.01%

Question: How did the “percent cells in S phase” value turn out when O=[N+]([O-])c1ccc(NCCO)c2ncccc12 was run?
Answer: 4.86%

Question: How did the “percent cells in S phase” value turn out when CC(C)(C)c1cc(C=C(C#N)C#N)cc(C(C)(C)C)c1O was run?
Answer: 8.81%

Question: With C[C@@H]1O[C@@H](O[C@H]2C[C@@H](O)[C@]3(CO)[C@H]4[C@H](O)C[C@]5(C)[C@@H](C6=CC(=O)OC6)CC[C@]5(O)[C@@H]4CC[C@]3(O)C2)[C@H](O)[C@H](O)[C@H]1O as the compound, how does the “percent cells in S phase” value read?
Answer: 15%
